High-throughput results deposited in PubChem BioAssay by several laboratories.
An excerpt weighted towards active compounds, which were near 3.7% of everything screened.
GPR7 antag: blocks human GPR7 receptor signaling. inhibition, % at 4.4 µM. hit rate 1.1% among 290,000. AID 1861. GPR7-expressing cells, fluorescence antagonist assay; in the data active means inhibition above about 16%, passing the limit was not always enough;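 further: cells stimulated with the agonist NPW; 0% = agonist with vehicle and 100% = vehicle without agonist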
ANO1 block: inhibitors of mouse TMEM16A calcium-activated chloride channel | hit rate 1.2% among 310,000 | normalized B-score (activity score, 25-100; higher = stronger inhibition) at 10 µM | HEK293 TMEM16A/YFP iodide influx fluorescence, ionomycin | Q8BHY3;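 active means ratio plate-corrected score three or more library SD toward inhibition, starting fluorescence score within five deviations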;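 further: score derived from kinetic fluorescence span divided by baseline fluorescence per well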
Target sequence (Q8BHY3 whole entry, looked up): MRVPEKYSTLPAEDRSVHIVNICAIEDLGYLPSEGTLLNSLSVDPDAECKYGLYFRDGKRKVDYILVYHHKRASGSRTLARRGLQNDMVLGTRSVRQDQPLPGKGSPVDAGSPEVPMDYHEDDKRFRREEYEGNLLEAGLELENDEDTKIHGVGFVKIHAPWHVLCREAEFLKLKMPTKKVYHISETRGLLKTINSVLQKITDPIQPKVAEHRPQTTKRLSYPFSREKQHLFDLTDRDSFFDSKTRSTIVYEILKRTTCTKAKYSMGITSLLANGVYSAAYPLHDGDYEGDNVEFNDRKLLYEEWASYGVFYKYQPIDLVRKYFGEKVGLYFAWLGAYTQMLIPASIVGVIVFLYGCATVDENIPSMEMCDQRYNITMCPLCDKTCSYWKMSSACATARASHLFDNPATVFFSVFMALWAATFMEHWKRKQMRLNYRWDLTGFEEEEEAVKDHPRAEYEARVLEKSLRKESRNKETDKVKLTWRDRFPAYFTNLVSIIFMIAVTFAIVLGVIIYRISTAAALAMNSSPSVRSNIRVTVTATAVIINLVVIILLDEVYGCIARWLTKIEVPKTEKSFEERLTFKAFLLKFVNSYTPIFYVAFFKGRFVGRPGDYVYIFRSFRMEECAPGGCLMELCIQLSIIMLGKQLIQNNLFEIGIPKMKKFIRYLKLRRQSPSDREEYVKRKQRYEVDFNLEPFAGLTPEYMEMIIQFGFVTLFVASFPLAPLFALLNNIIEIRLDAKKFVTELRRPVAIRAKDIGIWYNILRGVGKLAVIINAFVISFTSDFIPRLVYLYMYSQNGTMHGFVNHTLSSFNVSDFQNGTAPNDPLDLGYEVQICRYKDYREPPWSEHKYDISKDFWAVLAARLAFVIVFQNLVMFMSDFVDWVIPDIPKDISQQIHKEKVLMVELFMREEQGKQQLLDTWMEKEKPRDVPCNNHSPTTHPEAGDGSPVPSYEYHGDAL
TMEM16A act: activates or potentiates the mouse TMEM16A chloride channel; Q8BHY3; HEK293 TMEM16A/YFP-H148Q/I152L, iodide quench fluorescence; stronger effect = lower value; B-score at 10 µM; hit rate 0.3% among 340,000; AID 623877;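 active means fluorescence-ratio B-score plate-corrected deviation score at least 3 library SD below zero, with starting fluorescence score within 5 deviations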;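 further: channel opened by trigger with iodide after compound preincubation; score built on the fluorescence ratio of max minus min over baseline; more negative score means more quench and so TMEM16A activation or potentiation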
CHT allo act: allosterically activates the human high affinity choline transporter; Q9GZV3; CHT-expressing cells, membrane potential dye, choline EC20; stronger effect = higher value; LV-AA mutant CHT in HEK293 cells; B-score at 10 µM; hit rate 0.49% among 310,000; AID 488977;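 active means initial fluorescence not abnormally high and integrated response B-score, plate-corrected, over 3 SD above library mean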
CHT inh: human CHT choline transport inhibition | Q9GZV3 | CHT-expressing cells, membrane potential dye, choline response; stronger effect = lower value | B-score at 10 µM | hit rate 0.86% among 310,000;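 active means B-score over 3 SD under the library average, and starting fluorescence ratio not unusually high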;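 further: choline stimulus applied at its EC90 after an EC20 pre-addition; B-score computed on integrated fluorescence ratio after choline addition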
Kir21 block: Kir2.1 (mouse) channel inhibition; P35561; HEK293-Kir2.1, FluxOR thallium flux fluorescence; stronger effect = lower value; B-score at 10 µM; hit rate 0.85% among 310,000; AID 1672;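 active means fluorescence ratio B-score at or below minus 3 SD of library scores, with starting-brightness B-score within 2 SD, cut at about -4.2 in these data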;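 further: channel flux triggered by added potassium and thallium sulfate stimulus; B-score of peak minus minimum fluorescence over baseline after thallium stimulus; more negative B-score means stronger Kir2.1 block with less thallium influx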
An asterisk follows results filed as active; i = inactive; . = no result shown.

SMILES	GPR7 antag	ANO1 block	TMEM16A act	CHT allo act	CHT inh	Kir21 block
O=C(Oc1ccccc1Cl)c1ccccc1	.	.	i	.	.	.
COc1ccc(-c2ccccc2NC(=O)C2CCCN(Cc3ccc(C)o3)C2)cc1 (stereo not drawn)	13.9	i	i	i	i	-0.58
O=C(COC(=O)C1=COCCO1)NCc1ccc(Cl)cc1	-3.1	i	i	i	i	2.22
C#CCOc1ccccc1CNC1CCN(Cc2ccccc2)CC1	16.8	i	i	i	i	-4.4*
CCCNC(=O)C(Cc1ccc(F)cc1)NC(=O)c1ccccc1 (stereo not drawn)	.	.	i	.	.	.
Cc1cc(C)cc(OCC(=O)OCC(=O)NC2CC2)c1	.	.	i	.	.	.
COc1ccc(CCC(=O)OCC(=O)Nc2sccc2C(N)=O)cc1	.	.	-5.31*	.	.	.
CCCn1c(SCC(=O)c2c(C)[nH]c(C)c2C(=O)OCC)nc2ccccc21	-1.4	i	i	i	i	-4.27*
O=C(O)C(CCCCNS(=O)(=O)c1ccc(F)cc1)NS(=O)(=O)c1ccc(F)cc1 (stereo not drawn)	-13.5	i	i	i	i	2.29
Cc1cccc(C(=O)NC(=S)NNC(=O)c2ccccc2Cl)c1	3.2	100*	i	i	i	-0.4
O=C(CNS(=O)(=O)c1ccccc1)NCC(=O)OCc1ccc(Cl)cc1	-0.4	i	i	i	i	0.98
CN(CCCC(=O)NCc1ccco1)S(=O)(=O)c1ccccc1	15.9*	i	i	i	i	-0.08
COc1ccc(CNCc2cccc(OC)c2OC)cc1Br	-6.4	i	i	i	i	-5.02*
COc1ccc(NC(=O)c2cc([N+](=O)[O-])ccc2N2CCCC2)cc1S(N)(=O)=O	.	.	i	.	.	.
CN1CCN(c2nc(-c3ccc(Cl)cc3Cl)nc3ccccc23)CC1	7.8	i	i	i	i	-1.17
CC(CC(=O)N1CCN(c2ccc(C(F)(F)F)cn2)CC1)n1ccnc1 (stereo not drawn)	-5.0	i	i	i	i	0.68
COc1ccc(CC(=O)Nc2cccc(SC)c2)cc1OC	0.6	.	i	.	.	-0.05
COCCNC(=O)/C(C#N)=C/c1c(N2CCN(c3ccccc3)CC2)nc2c(C)cccn2c1=O	-24.1	i	i	i	i	2.61
CCOCCCNS(=O)(=O)c1ccc(NC(=O)c2ccc(OC)c([N+](=O)[O-])c2)cc1	-12.8	i	i	i	i	0.12
COc1ccc(CC(=O)NC2CCSc3ccccc32)c(OC)c1 (stereo not drawn)	8.9	i	i	i	i	-5.9*
Cc1cc(C)c(C#N)c(SCc2ccccc2F)n1	3.6	25*	i	i	i	-2.66
C=CCn1c(CSc2nc3ccccc3s2)nnc1SCC(=O)NCc1cccnc1	-1.3	i	i	i	i	-1.6
Nc1ccc(Cl)c(S(=O)(=O)Nc2cccc(Cl)c2)c1	-2.2	i	i	i	-8.9*	-1.34
CCSc1nnc(NC(=O)C(C(F)(F)F)C(F)(F)F)s1	9.8	i	i	i	i	0
CC(C)(C)n1ncc2c(=O)n(CC(=O)c3ccccc3)cnc21	-5.7	i	i	i	i	1.06
SMILES	GPR7 antag	ANO1 block	TMEM16A act	CHT allo act	CHT inh	Kir21 block
Cn1c(SCC(=O)N2CCc3ccccc3C2)nnc1-c1ccncc1	-15.6	i	i	i	i	0.2
Clc1cccc(Cl)c1C[n+]1ccc2ccccc2c1	-3.4	i	i	i	i	0.82
Cc1[nH]nc(-c2ccc(O)cc2O)c1-c1ccc(Cl)cc1	1.1	100*	i	i	i	-2.81
CCN1CCN(CCNC(=O)c2ccc3c(c2)N(Cc2ccc(F)cc2)C(=O)/C(=C/c2ccccc2)S3)CC1	29.0*	i	i	i	i	0.88
CCCn1c(SCC(=O)N2N=C3/C(=C/c4ccc(OC)cc4)CCCC3C2c2ccc(OC)cc2)n[nH]c1=O (stereo not drawn)	19.7*	i	i	i	i	1.24
COc1ccccc1OCC(=O)/C=C1/N(C)c2ccccc2C1(C)C	-8.5	i	i	i	i	-1.99
Cc1ccc(C2CC(=O)c3cnc(N4CCN(c5ccccc5)CC4)nc3C2)cc1 (stereo not drawn)	8.8	i	i	i	i	0.27
Cn1c(=O)c2c(nc(SCCN3CCOCC3)n2Cc2cccc3ccccc23)n(C)c1=O	-9.0	i	i	i	i	0.43
COc1ccccc1S(=O)(=O)NCc1ccc(C(=O)NC2CCC(O)CC2)cc1 (stereo not drawn)	.	.	i	.	.	.
CCOc1ccc(C(C)NC(=S)NC2CCCCC2)cc1 (stereo not drawn)	-5.2	i	i	i	i	0.34
O=[N+]([O-])c1ccc(C2=NN(c3ccccc3)C(c3ccco3)C2)cc1 (stereo not drawn)	24.4*	.	i	.	.	-12.1
COc1ccc(NS(=O)(=O)c2ccc(-n3nnc4ccccc43)c([N+](=O)[O-])c2)cc1	6.6	25*	i	i	i	-0.63
Cc1c[nH]c2cccc(OCC(CNC(C)(C)C)OC(=O)c3ccccc3)c12 (stereo not drawn)	10.4	i	i	i	-11.3*	-2.18
Cc1ccc(OCCNC(=O)CCNC(=O)c2ccc(Cl)cc2)cc1	.	.	-25.9*	.	.	.
COCCn1c(C)cc(C(=O)COC(=O)c2ccc(Br)o2)c1C	19.1*	i	i	i	i	0.25
O=C(Nc1cc(-c2ccccc2)sc1C(=O)O)c1cccc(F)c1	34.1	100*	i	i	i	0.67
O=C(Cn1ccc(C(F)(F)F)n1)N/N=C/c1ccc2c(c1)OCO2	-12.0	i	i	i	i	0.04
O=C(Cc1ccccc1F)Nc1ccc(S(=O)(=O)N2CCCC2)cc1	.	.	i	.	.	.
Cc1ccc2c(C)c(C(=O)Nc3c(C)n(C)n(-c4ccccc4)c3=O)oc2c1	-6.2	i	-18.9*	i	i	1.48
Cc1c(-c2ccccc2)[n+](=O)c2c(n1[O-])CCCC2	-4.0	i	i	i	i	-0.95
C#CCNC(=O)C1=C[C@@H](C2CC2)C[C@@H](OCc2ccc(CO)cc2)O1	-4.4	i	i	i	i	-6.55*
CCc1noc(C)c1C(=O)N1CCC(CCC(=O)Nc2cccc(OC)c2)CC1	-2.1	i	i	i	i	0
COc1ccc(CNC(=O)c2ccccc2SCC(=O)NCc2ccco2)cc1	.	.	i	.	.	.
Cn1c(=O)c2c(nc(CN3CCN(c4ccccc4)CC3)n2CCc2ccccc2)n(C)c1=O	-13.7	i	i	i	i	-0.47
O=C(Cn1ccc(NC(=O)OCc2ccccc2)nc1=O)NCCc1c[nH]c2ccccc12	.	.	i	.	.	.
